The text below walks through data of PubChem BioAssay (NCATS).

Values joined by “and” are separate entries in the source; they are usually repeats but may differ in a detail not shown here. Equal entries are not always repeated. Inconclusive results are not listed. More than one record can exist for a structure, and the calls need not agree. Active and inactive are the calls of the source. Unless noted, calls come from the whole dose curve; as a rule, active = well fitted curve in the direction sought with a large enough effect; inconclusive = small, poorly fitted or top-dose-only effect, or another doubt; inactive = no such curve, though single readings can be large; an effect the other way counts as inactive or inconclusive.

Assay [1] deals with Calcium and integrin-binding protein 1 (Homo sapiens) (UniProt Q99828). The assay is described as follows: Validation qHTS for Identification of Calcium Integrin Binding protein 1 (CIB1) Competitor (AID 1508618). Note: % is set by controls: 0 for no effect and ±100 for the full control effect. A digest of the protocol:
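Fluorescence polarization with 1 uM CIB1-GST and 100 nM FITC-alphaIIb peptide in HEPES pH 7.4, NaCl, 5 mM CaCl2, Tween20. Compounds at up to 114 uM final, preincubated with protein 15 min; read after 15 min more at RT.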
(Quantitative high-throughput screening tests each substance at several concentrations.)

The target is the same in assay [2]. The assay is described as follows: Primary qHTS for Identification of Calcium Integrin Binding Protein 1 (CIB1) Competitor (AID 1508620).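 Note: GST tagged CIB1 binding a fluorescein labelled alphaIIb integrin peptide tracer; top concentration of the series differs between compounds; % is set by controls: 0 for no effect and ±100 for the full control effect.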 A digest of the protocol:
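CIB1-GST (1 uM final) and compound incubated 15 min at room temperature before adding FITC-alphaIIb peptide tracer (100 nM final). Competition for binding read by fluorescence polarization (ex 480, em 540) after another 15 min at room temperature.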

Assay [3] is described as follows: Primary qHTS for small molecule stabilizers of the endoplasmic reticulum resident proteome: Secreted ER Calcium Modulated Protein (SERCaMP) assay (AID 1508630). For activity change, negative = inhibition: % is set by controls: 0 for no effect and ±100 for the full control effect. Note: potency is the fitted concentration of half-maximal effect. A digest of the protocol: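 GLuc-SERCaMP-expressing SH-SY5Y cells, pretreated 16 h with compound, are challenged with thapsigargin to empty ER calcium stores; after 4 h, coelenterazine is added directly to the medium and luminescence is imaged.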

Assay [4] addresses Papain (Carica papaya) (UniProt P00784). Briefly: Primary qHTS assay for inhibitors of the protease papain (AID 1645873).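 Note: papain turnover of Z-FR-AMC read as the AMC fluorescence gain over 10 min.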 Note: potency is the fitted concentration of half-maximal effect.
Assay [5] can be described thus: A High-Content qHTS Against Drug Library for the Identification of Small Molecules that Inhibit DYT1 Early Onset Primary Dystonia-Associated Cell Pathology (AID 1645839; calls by dose curve). A digest of the protocol: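 In this high-content image screen, delE TorsinA mislocalization in inducible Flp-In 293 cells is scored as %pathology, with cell count serving as the counterscreen. Compound exposure lasts 48 h under tetracycline induction in reduced-serum medium.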

The nature of assay [6]: Primary qHTS for inhibitors of nuclear receptor binding SET domain protein 2 (NSD2) in an isogenic RCH-ACV NSD2 p.E1099K mutant (9B) (AID 1645876). Note: nearly all actives have a fitted effect of over 70% in size. Note: potency is the fitted concentration of half-maximal effect.
Assay [7] can be described thus: Primary qHTS for inhibitors of nuclear receptor binding SET domain protein 2 (NSD2) in an RCH-ACV wild type WT cells (2C) (AID 1645877). Note: nearly all actives have a fitted effect of over 70% in size. Note: potency is the fitted concentration of half-maximal effect.
The nature of assay [8]: Counterscreen qHTS for small molecule stabilizers of the endoplasmic reticulum resident proteome: GLuc-NoTag assay (AID 1508627).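 Note: SH-SY5Y cells given compound then 100 nM thapsigargin to empty ER calcium; 0% = thapsigargin alone and -100% = DMSO vehicle control.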 A digest of the protocol: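 Luminescence of Gaussia luciferase secreted into the medium (coelenterazine, 0.07x final, unlysed cells) was the read-out. Human SH-SY5Y neuroblastoma cells constitutively secreting untagged GLuc received compound for 19 h, then 100 nM thapsigargin for 4 h.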
(In general: Counterscreens check selectivity or assay interference.)

Assay [9] is described as follows: Confirmatory qHTS for small molecule stabilizers of the endoplasmic reticulum resident proteome: Secreted ER Calcium Modulated Protein (SERCaMP) assay (AID 1508628). Note: nearly all actives have a fitted effect of over 40% in size. Note: potency is the fitted concentration of half-maximal effect. A digest of the protocol:
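SH-SY5Y cells stably expressing GLuc-SERCaMP, treated 16 h with compound (primary 1.53, 7.67, 38.3 uM; confirmation 11 concentrations, up to 76.6 uM), then 100 nM thapsigargin for 4 h. Secreted Gaussia luciferase in medium read by coelenterazine luminescence.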

A short description of assay [10]: Cell Viability qHTS for small molecule stabilizers of the endoplasmic reticulum resident proteome (AID 1508629).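 Note: human SH-SY5Y neuroblastoma cells carrying the GLuc-SERCaMP reporter; compound exposure about 46 h in total before the viability read; % is set by controls: 0 for no effect and ±100 for the full control effect.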 The conditions noted are these: cell viability counter-screen, 100 nM thapsigargin for final 4 h.
For assay [11], the target named is Cytochrome P450 2D6 (Homo sapiens) (UniProt P10635). The assay is described as follows: Cytochrome P450 family 2 subfamily D member 6 (CYP2D6) small molecule antagonists: luciferase biochemical (cell-free) qHTS assay (AID 1645840; active = well fitted curve in the direction sought with a large enough effect in the repeat runs; an effect the other way counts as inactive or inconclusive; note: nearly all actives have a fitted effect of over 55% in size; note: potency is the fitted concentration of half-maximal effect). A digest of the protocol:
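P450-Glo luminescent screen: recombinant CYP2D6 enzyme–proluciferin substrate mix preincubated with compound 10 min at room temperature, then NADPH regeneration added for 1 h at room temperature. Detection reagent added for 20 min; luciferin light read as relative luminescence units.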

Assay [12] addresses Cytochrome P450 2C9 (Homo sapiens) (UniProt P11712). The assay is described as follows: Cytochrome P450 family 2 subfamily C member 9 (CYP2C9) small molecule antagonists: luciferase biochemical (cell-free) qHTS assay (AID 1645842; active = well fitted curve in the direction sought with a large enough effect in the repeat runs; an effect the other way counts as inactive or inconclusive; note: nearly all actives have a fitted effect of over 55% in size; note: potency is the fitted concentration of half-maximal effect). A digest of the protocol:
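Luminescence, after 20 min with luciferin detection reagent, reflected CYP2C9 turnover during a 1 h NADPH-driven reaction at 37C. Enzyme-substrate mix contained 0.4% bovine serum albumin and was preincubated with compound 10 min at room temperature.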

Assay [13] has as its target N-terminal Xaa-Pro-Lys N-methyltransferase 1 (Homo sapiens) (UniProt Q9BV86). Briefly: Confirmatory qHTS for Inhibitors of N-terminal methyltransferase 1 (NTMT1): MTaseGlo Assay (AID 1645874). Note: potency is the fitted concentration of half-maximal effect; nearly all actives have a fitted effect of over 65% in size. A digest of the protocol:
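NTMT1 (125 nM) preincubated 15 min with compound and 100 uM SAM, then 1 uM SPKRIA peptide added for 30 min at room temperature. SAH detected by MTase-Glo luminescence; normalized to no-enzyme and DMSO controls, fitted to 4-parameter Hill.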

Assay [14] addresses Catechol O-methyltransferase (Homo sapiens) (UniProt P21964). The assay is described as follows: Confirmatory Screen for Target Class Profiling of Small Molecule Inhibitors of Methyltransferases (AID 1745852; calls by dose curve; note: potency is the fitted concentration of half-maximal effect). Particulars: MTase-Glo luminescence, SAH detection, recombinant enzyme; measured here: COMT max response; stronger effect = lower value.
In assay [15] the target is Guanidinoacetate N-methyltransferase (Homo sapiens) (UniProt Q14353). Described as above. Particulars: MTase-Glo luminescence, SAH detection, recombinant enzyme; activity change, negative = inhibition: at 57.3 µM (top of the series).

Papain (Carica papaya), sequence (P00784 whole entry, looked up): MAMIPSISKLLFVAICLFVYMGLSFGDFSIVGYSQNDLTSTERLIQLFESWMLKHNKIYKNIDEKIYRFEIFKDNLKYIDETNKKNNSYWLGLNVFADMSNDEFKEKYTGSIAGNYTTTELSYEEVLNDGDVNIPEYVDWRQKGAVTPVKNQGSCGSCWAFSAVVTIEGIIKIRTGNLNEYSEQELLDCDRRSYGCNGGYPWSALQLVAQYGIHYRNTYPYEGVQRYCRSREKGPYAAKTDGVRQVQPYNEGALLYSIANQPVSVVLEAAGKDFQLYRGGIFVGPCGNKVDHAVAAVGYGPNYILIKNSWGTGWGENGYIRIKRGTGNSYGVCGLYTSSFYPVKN
Cytochrome P450 2D6 (Homo sapiens), sequence (P10635 whole entry, looked up): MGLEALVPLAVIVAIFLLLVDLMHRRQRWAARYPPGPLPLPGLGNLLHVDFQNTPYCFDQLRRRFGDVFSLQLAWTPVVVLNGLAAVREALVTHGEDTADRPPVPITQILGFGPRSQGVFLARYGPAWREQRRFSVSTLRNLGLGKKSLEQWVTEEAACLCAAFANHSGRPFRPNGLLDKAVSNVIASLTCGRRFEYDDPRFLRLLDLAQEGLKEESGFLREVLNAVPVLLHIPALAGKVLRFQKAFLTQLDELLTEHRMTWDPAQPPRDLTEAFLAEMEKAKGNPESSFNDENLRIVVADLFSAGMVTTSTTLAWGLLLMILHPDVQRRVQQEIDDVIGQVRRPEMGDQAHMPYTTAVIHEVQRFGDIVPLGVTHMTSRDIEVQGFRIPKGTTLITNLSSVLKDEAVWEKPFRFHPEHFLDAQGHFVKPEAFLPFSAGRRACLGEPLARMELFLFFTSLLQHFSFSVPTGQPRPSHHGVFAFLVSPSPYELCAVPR
Calcium and integrin-binding protein 1 (Homo sapiens), sequence (Q99828 whole entry, looked up): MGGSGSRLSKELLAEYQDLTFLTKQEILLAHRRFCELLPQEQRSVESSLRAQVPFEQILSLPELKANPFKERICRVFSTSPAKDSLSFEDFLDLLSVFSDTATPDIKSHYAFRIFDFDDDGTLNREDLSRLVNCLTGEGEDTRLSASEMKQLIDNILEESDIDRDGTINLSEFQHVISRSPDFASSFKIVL
Cytochrome P450 2C9 (Homo sapiens), sequence (P11712 whole entry, looked up): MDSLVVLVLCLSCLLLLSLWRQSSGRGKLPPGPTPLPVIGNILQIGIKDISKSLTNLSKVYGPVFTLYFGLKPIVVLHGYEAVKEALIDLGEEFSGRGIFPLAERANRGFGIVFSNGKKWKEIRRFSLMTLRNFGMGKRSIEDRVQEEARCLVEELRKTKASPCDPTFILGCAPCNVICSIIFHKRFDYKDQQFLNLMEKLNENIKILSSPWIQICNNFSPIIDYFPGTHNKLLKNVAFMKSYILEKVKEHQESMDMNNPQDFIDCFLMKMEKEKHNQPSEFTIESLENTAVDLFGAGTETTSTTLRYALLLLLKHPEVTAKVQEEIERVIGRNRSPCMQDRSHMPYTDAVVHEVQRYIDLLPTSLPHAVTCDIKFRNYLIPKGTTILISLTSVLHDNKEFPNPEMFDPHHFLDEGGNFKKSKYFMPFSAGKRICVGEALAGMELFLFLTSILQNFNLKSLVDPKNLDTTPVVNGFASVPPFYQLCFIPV
N-terminal Xaa-Pro-Lys N-methyltransferase 1 (Homo sapiens), sequence (Q9BV86 whole entry, looked up): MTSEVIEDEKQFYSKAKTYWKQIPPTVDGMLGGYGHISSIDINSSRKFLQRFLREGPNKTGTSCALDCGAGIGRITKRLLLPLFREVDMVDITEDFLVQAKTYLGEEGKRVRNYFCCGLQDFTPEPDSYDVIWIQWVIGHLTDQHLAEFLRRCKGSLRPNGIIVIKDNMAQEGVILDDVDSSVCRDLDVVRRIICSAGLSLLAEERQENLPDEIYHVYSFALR
Catechol O-methyltransferase (Homo sapiens), sequence (P21964 whole entry, looked up): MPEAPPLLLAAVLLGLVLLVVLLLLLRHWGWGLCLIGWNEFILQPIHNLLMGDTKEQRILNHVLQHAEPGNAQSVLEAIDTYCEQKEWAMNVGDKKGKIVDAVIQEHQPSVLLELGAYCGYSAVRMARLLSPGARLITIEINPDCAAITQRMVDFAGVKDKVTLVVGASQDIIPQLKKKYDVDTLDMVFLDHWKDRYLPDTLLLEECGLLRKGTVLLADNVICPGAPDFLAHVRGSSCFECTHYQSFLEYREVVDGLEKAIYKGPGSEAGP

For `CC1=C(C(=O)O)N2C(=O)[C@@H](NC(=O)C(N)c3ccccc3)[C@H]2SC1` (stereo partly specified), the outcome in [1] and in assay [2] was “inactive” throughout. In addition, the Potency result in assay [3] and in assay [4] was “inactive” throughout.
Regarding `NC(N)=NC(N)=NCCc1ccccc1`, the outcome in assay [2] was “inactive”. The Potency entry in assay [3] and in assay [5] was “inactive” each time.
For `OCc1ccc(-c2nn(Cc3ccccc3)c3ccccc23)o1`, the outcome in assay [1] and in [2] was “inactive” each time. The Potency in assay [4] was 25.1 µM (active); in assay [6], 3.72 µM (active); in assay [7] it was 4.17 µM (active).
In the case of `N[C@@H](Cc1ccc(O)c(O)c1)C(=O)O`, the outcome in assay [1] and in assay [2] was “inactive” each time. Further, the Potency result in [4], in [6] and in [7] was “inactive” in each case.
In the case of `CCn1cc(C(=O)O)c(=O)c2cc(F)c(N3CCNCC3)nc21`, the outcome in assay [2] and in assay [8] was “inactive” in each case. Moreover, the Potency entry in assay [9], in assay [3], in assay [5], in assay [11], in assay [12] and in assay [6] was “inactive” in each case. The Potency result in assay [7] is “inactive”. In addition, in assay [10], the max response was 28.2% (inactive).
`CC(C)NCC(O)c1ccc(NS(C)(=O)=O)cc1` (stereo unspecified): the outcome in [1] and in assay [2] was “inactive” each time. In addition, the Potency entry in assay [3], in assay [4], in assay [6] and in assay [7] was “inactive” each time.
`CC(C)(C)NC(=O)[C@H]1CC[C@H]2[C@@H]3CC[C@H]4NC(=O)C=C[C@]4(C)[C@H]3CC[C@]12C`: in assay [2], the outcome was “inactive”. The Potency entry in assay [3], in [5] and in assay [11] was “inactive” in each case.
Regarding `O=C(N[C@H](CO)[C@H](O)c1ccc([N+](=O)[O-])cc1)C(Cl)Cl`, in [2], the outcome was “inactive”. The Potency result in [3] was “inactive”.
`NC(=O)c1ccc2[nH]ccc2c1`: the outcome in assay [1] and in assay [2] was “inactive” throughout. The Potency result in assay [3], in assay [4], in assay [6] and in assay [7] was “inactive” in each case.
Regarding `Cn1nnc2c(C(N)=O)ncn2c1=O`, the outcome in assay [2] is “inactive”. Also, the Potency result in assay [3], in [5], in assay [11], in assay [12], in assay [6] and in assay [7] was “inactive” each time.
As to `CCCc1cc(C(N)=S)ccn1`, the outcome in assay [2] was “inactive”. In addition, the Potency entry in [3], in [5], in assay [11], in assay [12], in assay [6] and in [7] was “inactive” throughout.
As to `S=P(N1CC1)(N1CC1)N1CC1`, the outcome in assay [2] and in assay [8] was “inactive” throughout. Moreover, the Potency result in assay [9], in assay [5], in assay [6] and in assay [7] was “inactive” each time. Moreover, the max response in assay [10] is 22.2% (inactive). For the same molecule, in [12], the Potency was 36.4 µM (active).
On to `CCCCS(=N)(=O)CCC(N)C(=O)O` (stereo unspecified), for which the outcome in assay [1] and in assay [2] was “inactive” in each case. Further, the Potency entry in assay [3], in assay [4], in assay [6] and in assay [7] was “inactive” throughout.
Turning to `CC(C)(Sc1cc(C(C)(C)C)c(O)c(C(C)(C)C)c1)Sc1cc(C(C)(C)C)c(O)c(C(C)(C)C)c1`, the outcome in [2] and in assay [8] was “inactive” each time. The Potency entry in [9], in [3], in assay [5], in assay [11], in [12] and in [6] was “inactive” in each case. For the same molecule, in [7], the Potency result was “inactive and 8.33 µM (active)”.
On to `Cn1c(=O)c2c(ncn2CC(O)CO)n(C)c1=O` (stereo unspecified), for which, in [2], the outcome was “inactive”. For the same molecule, the Potency entry in assay [3], in assay [5], in assay [11], in assay [12], in [6] and in [7] was “inactive” each time.
As to `COc1c(N2CCNC(C)C2)c(F)cc2c(=O)c(C(=O)O)cn(C3CC3)c12` (stereo unspecified), the outcome in [2] and in [8] was “inactive” throughout. The figures for the Potency in assay [9] and in [3] were 14.1 µM (active) and 20 µM (active), respectively. Also, in assay [10], the max response is -1.18% (inactive) and 19.6% (inactive). For the same molecule, the Potency entry in [5], in assay [11], in [12], in [6] and in [7] was “inactive” throughout.
Consider `O=C(NCC1CN(c2ccc(N3CCOCC3=O)cc2)C(=O)O1)c1ccc(Cl)s1` (stereo unspecified), for which the outcome in assay [2] is “inactive”. In addition, the Potency entry in assay [3], in assay [5] and in [11] was “inactive” throughout. Also, the Potency in assay [12] is 8.71 µM (active) and 3.79 µM (active).
With `CO[C@@H]1[C@@H](OC(N)=O)[C@@H](O)[C@H](Oc2ccc3c(O)c(NC(=O)c4ccc(O)c(CC=C(C)C)c4)c(=O)oc3c2C)OC1(C)C`, the outcome in assay [2] is “inactive”. Moreover, the Potency is 35.5 µM (active) in assay [9] and 3.09 µM (active) in assay [12]. Further, the max response in assay [10] was 49.1% (inactive). The Potency entry in assay [5], in assay [6] and in [7] was “inactive” in each case.
For the molecule `COc1cc2ncnc(Nc3cccc(Cl)c3)c2cc1OC`, the outcome in assay [1] and in [2] was “inactive” throughout. The Potency entry in assay [3] and in assay [4] was “inactive” throughout. The Potency in assay [12] was 8.49 µM (active); in assay [13], 12.6 µM (active); in assay [6], 11.5 µM (active); in assay [7] it was 12.9 µM (active); in [15], 30.4 µM (active). Besides, the activity in assay [14] is -45.8%.
As for `CCN1CCCC1CNC(=O)c1cc(S(N)(=O)=O)ccc1OC` (stereo unspecified), the outcome in assay [1] and in assay [2] was “inactive” throughout. The Potency result in assay [4] is “inactive”.
With `COc1ccc2c(c1)c(CC(=O)OCC(=O)O)c(C)n2C(=O)c1ccc(Cl)cc1`, the outcome in [2] is “inactive”. Further, the Potency entry in [3], in assay [5], in assay [11] and in [12] was “inactive” in each case.
On to `Nc1nc(N)nc(-c2cc(Cl)ccc2Cl)n1`, for which the outcome in assay [2] was “inactive”. Further, the Potency entry in [3], in [5], in [11], in assay [12], in assay [6] and in assay [7] was “inactive” in each case.
Turning to `CC1CC2C3CCC4=CC(=O)C=C[C@]4(C)[C@@]3(F)[C@@H](O)C[C@]2(C)[C@@]1(O)C(=O)CO` (stereo partly specified), the outcome in assay [1] and in assay [2] was “inactive” in each case. In addition, the Potency result in assay [3] and in assay [4] was “inactive” each time.
As to `CC(=O)[C@H]1CC[C@H]2[C@@H]3CCC4=CC(=O)CC[C@]4(C)[C@H]3CC[C@]12C`, the outcome in assay [1] and in assay [2] was “inactive” in each case. The Potency entry in [3] and in assay [4] was “inactive” each time.
On to `CCOC(=O)c1ccc(OC(=O)CCCCCN=C(N)N)cc1`, for which the outcome in assay [2] was “inactive”. Moreover, the Potency result in assay [3], in assay [5], in assay [12] and in [6] was “inactive” throughout. Moreover, the Potency in [11] was 97.7 nM (active); in assay [7], 23.5 µM (active).
In the case of `O=C(O)C1CCCN(CCC=C(c2ccccc2)c2ccccc2)C1` (stereo unspecified), the outcome in [1] and in assay [2] was “inactive” each time. For the same molecule, the Potency entry in assay [4], in assay [6] and in assay [7] was “inactive” throughout.
